Laboratory results as given in the supplement of paper PMC9262897, “Low-cost anti-mycobacterial drug discovery using engineered E. coli” (Nature Communications, 2022).
Where a name gives a salt, the structure may show the parent alone. ± gives the standard deviation of the averaged measurements.

System: E. coli TESEC Mtb Alr
Assay: growth (OD600 after 10 h); higher = more growth (less inhibition)
Settings: compound 0.1 mM
Description: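 TESEC Mtb Alr E. coli, or the Alr+ wild-type control, in 384-well plates with Prestwick library compounds at 0.1 mM and 1% DMSO, across arabinose induction levels of 1E3 to 1E7 nM. Growth is read as OD600 after 10 h at 37 °C in triplicate biological replicates.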

[1] = arabinose 1000 nM, raw OD600 reference: median of DMSO wells 0.294, cell-free background 0.041
[2] = arabinose 10000 nM, raw OD600 reference: median of DMSO wells 0.264, cell-free background 0.041
[3] = arabinose 100000 nM, raw OD600 reference: median of DMSO wells 0.201, cell-free background 0.041
[4] = arabinose 1000000 nM, raw OD600 reference: median of DMSO wells 0.193, cell-free background 0.041
[5] = arabinose 10000000 nM, raw OD600 reference: median of DMSO wells 0.146, cell-free background 0.041

C=CC[N@@+]12CC[C@@]34c5ccccc5N5/C=C6/[C@H]7C[C@H]8[C@@]9(CC[N@@+]8(CC=C)C/C7=C/CO)c7ccccc7N(/C=C(/[C@@H](C[C@@H]31)/C(=C\CO)C2)[C@H]54)[C@@H]69 [Alcuronium chloride]
growth [1]: 0.255 ± 0.004 | growth [2]: 0.162 ± 0.0017 | growth [3]: 0.13 ± 0.0075 | growth [4]: 0.115 ± 0.0062 | growth [5]: 0.155 ± 0.0016

CN1CCC(=C2c3ccccc3CCc3sccc32)CC1 [Pizotifen malate]
growth [1]: 0.133 ± 0.0045 | growth [2]: 0.0893 ± 0.0025 | growth [3]: 0.0952 ± 0.0015 | growth [4]: 0.0482 ± 0.0045 | growth [5]: 0.0637 ± 0.00071

CCOC(=O)O[C@]1(C(=O)COC(=O)CC)CC[C@H]2[C@@H]3CCC4=CC(=O)C=C[C@]4(C)[C@H]3[C@@H](O)C[C@@]21C [Prednicarbate]
growth [1]: 0.268 ± 0.0098 | growth [2]: 0.271 ± 0.0029 | growth [3]: 0.269 ± 0.025 | growth [4]: 0.199 ± 0.012 | growth [5]: 0.174 ± 0.013

CCn1cc(C(=O)O)c(=O)c2ccc(C)nc21 [Nalidixic acid sodium salt]
growth [1]: 0.0467 ± 0.0009 | growth [2]: 0.0394 ± 0.00056 | growth [3]: 0.0502 ± 0.0012 | growth [4]: 0.0413 ± 0.0013 | growth [5]: 0.05153 ± 0.00015

COc1ccc(NS(=O)(=O)c2ccc(N)cc2)nn1 [Sulfamethoxypyridazine]
growth [1]: 0.296 ± 0.011 | growth [2]: 0.236 ± 0.0055 | growth [3]: 0.226 ± 0.024 | growth [4]: 0.181 ± 0.0072 | growth [5]: 0.141 ± 0.0061

NS(=O)(=O)c1cc(C(=O)O)cc(N2CCCC2)c1Oc1ccccc1 [Piretanide]
growth [1]: 0.28 ± 0.0043 | growth [2]: 0.278 ± 0.0094 | growth [3]: 0.22 ± 0.025 | growth [4]: 0.202 ± 0.0072 | growth [5]: 0.134 ± 0.0051

COC(=O)[C@@H]1[C@H]2C[C@H]3c4[nH]c5ccccc5c4CCN3C[C@@H]2CC[C@@H]1O [Yohimbine hydrochloride]
growth [1]: 0.28 ± 0.007 | growth [2]: 0.265 ± 0.0075 | growth [3]: 0.176 ± 0.011 | growth [4]: 0.142 ± 0.0078 | growth [5]: 0.142 ± 0.0022

NC[C@@H]1O[C@@H](O[C@H]2[C@H](O)[C@@H](O[C@H]3O[C@H](CO)[C@@H](O)[C@H](N)[C@H]3O)[C@H](N)C[C@@H]2N)[C@@H](O)[C@H](O)[C@H]1O [Kanamycin A sulfate]
growth [1]: 0.302 ± 0.013 | growth [2]: 0.263 ± 0.0086 | growth [3]: 0.228 ± 0.016 | growth [4]: 0.1781 ± 0.0015 | growth [5]: 0.164 ± 0.0095
